LMNA splice mod: changes lamin A minigene splicing in HeLa cells | HeLa LMNA splicing GFP/RFP minigene ratio, 48 h | hit rate 0.01% among 200,000 | Potency, µM (series often up to 46.1 µM), without a hit: top-dose ratio change, negative = inhibition, actives largely listed as inhibitors; active = well fitted inhibition curve with a large enough effect in the signal ratio, with a control signal flat, not every such curve was filed as active; inconclusive = small, poorly fitted or top-dose-only effect, or effect the other way, or a change in a side signal; the % refers to the signal ratio; note: potency is the fitted concentration of half-maximal effect
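S3 HeLa cells stably expressing lamin A-EGFP splicing minigene plus DsRed2, 600 cells/well, 48 h compound exposure at 37C. Laser-scanning cytometry; analysed as GFP (500-530 nm)/RFP (575-640 nm) total intensity ratio; 0.5% DMSO vehicle.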
PNC inhibitor: perinucleolar compartment assembly inhibition | activity change (PNC), negative = inhibition, % at 10 µM | PC3M PTB-GFP, PNC prevalence imaging, 16 h; hits give low values | AID 2417 | hit rate 3.1% among 140,000;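 active = readout at or below -70, meaning at least 70% loss of cells showing the perinucleolar compartment, a nuclear body marking cancer cells; inconclusive = readout between -30 and a set limit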;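 note: plate controls were DMSO wells for no effect and camptothecin positive control wells for full effect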
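PC3M cells stably expressing PTB-GFP, 750–1000 cells/well, treated 16 h at 37 °C with compound (23 nl of library stock), in duplicate. After paraformaldehyde fixation and Hoechst stain, imaged at 20x; PNC prevalence scored by image analysis.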
12-hLO inh: blocks human 12-lipoxygenase activity | hit rate 0.12% among 150,000 | purified 12-hLO, xylenol orange hydroperoxide absorbance | P18054 | Potency, µM (doses to about 57.1 µM), for inactives: top-dose activity change, negative = inhibition, actives largely listed as inhibitors; active = well fitted inhibition curve with a large enough effect; inconclusive = small, poorly fitted or top-dose-only effect; note: potency is the fitted concentration of half-maximal effect; nearly all actives have a fitted effect of over 55% in size
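Xylenol orange chromogenic assay: hydroperoxide from 12hLO oxidises Fe(II), giving red-shifted Fe(III)-XO absorbance. Conditions: 150 nM enzyme, 40 uM arachidonic acid, 25 mM Hepes pH 7.0, 0.01% Triton X-100, 30 min, room temperature.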
ALDH1A1 block: blocks purified human ALDH1A1 activity; Purified ALDH1A1, NADH fluorescence, propionaldehyde substrate; hit rate 7.3% among 220,000; Potency, µM (highest dose often 75.3 µM), for the others: at the highest dose activity, negative = inhibition, actives largely listed as inhibitors; AID 1030;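 note: potency is the fitted concentration of half-maximal effect; plate controls were no enzyme wells and a reference inhibitor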
Target sequence (P00352 whole entry, looked up): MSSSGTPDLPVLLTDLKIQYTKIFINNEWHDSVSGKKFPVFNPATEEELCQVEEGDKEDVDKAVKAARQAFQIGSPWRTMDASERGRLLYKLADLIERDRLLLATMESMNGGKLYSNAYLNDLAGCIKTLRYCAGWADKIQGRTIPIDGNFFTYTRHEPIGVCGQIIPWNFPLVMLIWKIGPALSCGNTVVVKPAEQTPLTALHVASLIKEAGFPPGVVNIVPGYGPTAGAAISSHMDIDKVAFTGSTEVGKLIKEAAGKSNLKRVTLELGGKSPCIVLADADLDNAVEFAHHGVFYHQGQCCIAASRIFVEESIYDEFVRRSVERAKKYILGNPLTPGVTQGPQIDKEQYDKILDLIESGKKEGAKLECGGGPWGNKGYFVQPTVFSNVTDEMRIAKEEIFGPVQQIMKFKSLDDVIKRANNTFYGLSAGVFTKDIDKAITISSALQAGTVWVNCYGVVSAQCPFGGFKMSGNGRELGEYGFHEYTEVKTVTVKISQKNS
HPGD inh: inhibitors of human 15-hydroxyprostaglandin dehydrogenase (HPGD); P15428; purified HPGD, NADH fluorescence kinetic, PGE2 substrate; Potency, µM, for inactives: at the highest dose activity change, negative = inhibition, usual class: inhibitors; hit rate 4.3% among 150,000; AID 894; note: potency is the fitted concentration of half-maximal effect
Target sequence (P15428 whole entry, looked up): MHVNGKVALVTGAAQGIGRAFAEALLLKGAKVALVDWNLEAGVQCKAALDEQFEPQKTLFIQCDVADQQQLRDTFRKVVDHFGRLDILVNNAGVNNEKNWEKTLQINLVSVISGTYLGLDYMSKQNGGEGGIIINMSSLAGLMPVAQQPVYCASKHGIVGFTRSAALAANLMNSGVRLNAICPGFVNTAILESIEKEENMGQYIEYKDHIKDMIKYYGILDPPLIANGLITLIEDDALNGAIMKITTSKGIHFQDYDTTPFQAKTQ
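20 nM HPGD preincubated 15 min at room temperature with compound in 50 mM Tris-HCl pH 8, 0.01% Tween 20. Started with 1 mM NAD+ and 30 uM prostaglandin E2; NADH fluorescence (360/450 nm) read 5 times over 30-s intervals, last minus first.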
Starred values were filed as active, the others as inactive; ? = inconclusive; . = no result given; [ ] = another dose, or the depositor's remark. Only some compounds are listed: those with a hit (about 10% of all), similar ones and a draw of the others. Unless noted, calls come from the whole dose curve; as a rule, active = well fitted inhibition curve with a large enough effect (not every such curve was filed as active); inconclusive = small, poorly fitted or top-dose-only effect, or another doubt; inactive = no such curve, though single readings can be large or run the other way. Unless noted, % is set by controls: 0 for no effect and ±100 for the full control effect.

SMILES	LMNA splice mod	PNC inhibitor	12-hLO inh	ALDH1A1 block	HPGD inh
COc1ccc(CN(CCC#N)C(=S)NC(=O)c2ccccc2)cc1	9%	38	-1%	25µM*	-13%
CC(C)=NOCc1cccc(-c2cc(-c3ccccc3)no2)c1	.	.	.	2%[13.5 µM]	.
CSc1nsc(SCC(=O)N2CCCCC2)n1	21%[46 µM]	.	.	-5%	.
C/C(Cn1nnc([N+](=O)[O-])n1)=N\NC(=O)c1cccc(Cl)c1	?	-26	-11%	?	-1%
NNC(=O)c1cc(O)c(O)c(O)c1	?	.	.	25µM*	.
Cc1ccc2nc(SC(C)C(=O)N3CC(C)OC(C)C3)[nH]c2c1 (configuration not stated)	22%[46 µM]	.	.	-2%	.
Cc1c(C(=O)N2CC(C)OC(C)C2)sc2nc(-c3ccc(F)cc3)cn12 (configuration not stated)	2%	15	-1%	-12%	35µM*
Cc1ccccc1OCc1nnc(SCC(=O)Nc2ccc3nc(SCC(=O)NC(C)(C)C)sc3c2)n1C	2%	-13	-4%	?	-17%
CC1CCN(CC(=O)c2cccs2)CC1	-8%[46 µM]	.	.	?	.
C=CCn1c(SCc2nc3sc(C(=O)O)c(C)c3c(=O)[nH]2)nnc1-c1ccc(C(C)(C)C)cc1	?	.	.	20µM*	.
CN(C)C1C(=O)C(C(N)=O)=C(O)[C@@]2(O)C(=O)C3=C(O)c4c(O)ccc(Cl)c4[C@@H](O)C3C[C@@H]12 (some centres not stated)	-18%	.	.	-6%	-22%
O=C(Nc1cccnc1)c1ccccc1F	4%	?	-6%	9%	-9%
S=c1[nH]nc(-c2ccc3ccccc3n2)n1-c1ccccc1	-9%	?	1%	?	28µM*
CCN1CCN(Cc2ccc(OCc3ccccc3)cc2)CC1	-11%	35	4%	?	-11%
O=C1CC(N2CCN(c3cccc(C(F)(F)F)c3)CC2)C(=O)N1c1ccccc1F (configuration not stated)	?	30	-10%	20µM*	-14%
S=c1[nH]nc(-c2ccccc2)n1/N=C/C=C/c1ccco1	-11%	19	-7%	?	11µM*
CCc1ccc(OCC(=O)NCCN(C)C)c(Br)c1	21%	-16	4%	-3%	-23%
CC(C)c1ccc(N(C(=O)c2cc3ccccc3oc2=O)C2C=CS(=O)(=O)C2)cc1 (configuration not stated)	?	2	3%	25µM*	-18%
COC(=O)c1sc(NC(=S)NC(=O)c2ccccc2)nc1C	-12%	-88*	-3%	-6%	-7%
COc1ccc(NC(=O)c2c(Nc3ccccc3)sc(C(=O)c3ccc(F)cc3)c2N)cc1	?	?	-5%	-3%	?
Cc1ccc(NC2=C(Cl)C(=O)c3ccccc3C2=O)cc1	?	-14	1%	4%	.
CN(C)S(=O)(=O)Oc1cccc(C(=O)Nc2ccc(Cl)c(Cl)c2)c1	?	33	-27%	13µM*	-14%
C=CCN(CC=C)S(=O)(=O)c1ccc(NC(=S)NC(=O)Cc2ccc(OC)cc2)cc1	?	20	?	-8%	-12%
Oc1ccc(/C=N/NC(=S)Nc2cccnc2)c(O)c1	?	37	1%	-74%	?
CN(C)CC(O)COc1cc2ccccc2cc1C(=O)N1CCCCC1 (configuration not stated)	-4%	8	-1%	-1%	28µM*
SMILES	LMNA splice mod	PNC inhibitor	12-hLO inh	ALDH1A1 block	HPGD inh
CC(Sc1nc2ccccc2s1)C(=O)NC1CCCc2ccccc21 (configuration not stated)	?	21	-6%	13µM*	-4%
CC(C(=O)Nc1cccc(S(=O)(=O)N2CCOCC2)c1)N1CCN(C/C=C/c2ccccc2)CC1 (configuration not stated)	.	.	.	8%	.
Cc1cc(NC(=O)CN2CCN(C/C=C/c3ccccc3)CC2)c([N+](=O)[O-])cc1C	2%	2	3%	5%	-5%
C[C@@H]1c2ccccc2CN1CC1=NCCN1	.	.	6%	-14%	-4%
COc1cc(C(=O)NNC(=S)Nc2ccc(S(N)(=O)=O)cc2)cc(OC)c1OC	.	.	.	10µM*	.
O=C(N/N=C\c1ccc2c(c1)OCO2)c1ccco1	-14%	?	0%	-4%	.
O=C(c1ccc(O)cc1)c1ccc(C(=O)c2ccc(O)cc2)cc1	?	8	-3%	3%	22µM*
Cc1cc(C)c2c(N)c(-c3nc4ccccc4[nH]3)sc2n1	-5%	15	-2%	-11%	-17%
COc1ccc2c(Cl)c(C(N)=O)sc2c1	7%	23	-4%	-1%	-13%
COc1ccc(NC(=O)N2CCC3(CC2)CCN(C(=O)c2csnn2)CC3)cc1	.	.	2%	-12%	0%
O=C1CC(c2ccccc2F)C2=C(COC2=O)N1 (configuration not stated)	.	.	.	18µM*	.
CC(C)Nc1nc(Cl)nc(N(C#N)CN2C(=O)c3ccccc3S2(=O)=O)n1	.	.	.	22µM*	.
Cc1ccc(Cl)cc1-c1ccc(C=Nc2ccc(N3CCOCC3)cc2)o1	?	-3	?	10µM*	?
CCOc1nc(NCCO)nc(NCCC2=CCCCC2)n1	-14%	-100*	3%	?	-8%
CN(C)c1ccc(NC(=O)/C=C/c2ccccc2Cl)cc1	-14%	22	1%	?	-11%
Cc1ccc(S(=O)(=O)/C(C#N)=C/c2c[nH]c3ccccc23)cc1	?	?	-19%	8%	-7%
CCOc1ccc(NC(=O)N2CCC(NC(=O)C(Cc3ccc(OC)c(OC)c3)NC(C)=O)CC2)cc1 (configuration not stated)	?	7	-9%	0.056µM*	3%
Cc1ccc(S(=O)(=O)Cn2nnnc2CN2CCN(C(=O)c3ccco3)CC2)cc1	1%	53	-3%	?	-10%
Cc1cccc(OCC(=O)Nc2ccccc2C(=O)OCc2cc(=O)n3nc(C)sc3n2)c1	-3%[46 µM]	.	.	.	.
CCCCCCCC/C=C\CCCCCCCC(=O)NC(C)C(=O)O (configuration not stated)	.	.	5%	0%	-1%
CC(C)Sc1nnc(Cn2c(=O)sc3ccccc32)n1-c1ccccc1	-2%	-26	0%	-6%	-11%
CN1CCS/C1=C/C=C1\SC(=S)N(CC(=O)O)C1=O	.	.	.	11µM*	.
CS(=O)(=O)N1N=C(c2ccco2)CC1c1ccc(Cl)cc1 (configuration not stated)	-9%	12	-17%	8.9µM*	-7%
CCOC(=O)CNC(=O)O[C@@H]1Cc2cc(OC)ccc2O[C@H]1c1cccc(OC)c1	.	.	.	5%	-8%
Cc1cnc(CNc2ncncc2-c2ccccc2C#N)cn1	8%	.	-1%	1%	-12%
CCCCCCCCOC(=O)CCc1c(C)[nH]c(=S)[nH]c1=O	3%[0.0737 µM]	20	-4%	2µM*	-9%
O=C(COC(=O)c1cccc(C(F)(F)F)c1)NCc1ccc(Cl)cc1	-1%	-11	-2%	17%	14µM*
CN(c1ccccc1)c1cc(=O)[nH]c(=O)[nH]1	-2%	?	-1%	16%	1%
N#C/C(C(=O)N1CCCCC1)=C1/N=C(N)c2ccccc21	-10%	-27	-3%	?	14µM*
CC1=CN2C(=NC(=O)CC2(C)C(=O)N(CC(=O)NC2CCCC2)c2ccccc2C)C=C1 (configuration not stated)	-4%	-100*	-1%	?	?

Source: PubChem BioAssay (National Center for Advancing Translational Sciences (NCATS))
